Test results: the supplement of paper PMC4840960

What was measured:
[1] = test system: E18 rat cortical neuron-glia co-culture; experiment: fiber score / MBP score (myelination specific beyond OL differentiation) (ratio); higher = more myelination-specific MBP alignment; conditions: treatment time: 8 days (DIV5-DIV13)
How it was run: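 Library compounds were applied at 1 or 5 µM in myelination medium, DIV5 to DIV13, to primary E18 rat cortical co-cultures grown at 20,000 cells/well in 96-well plates. After 4 % paraformaldehyde fixation and MBP/Olig2/DAPI immunostaining, four 10X fields per well in duplicate wells were scored. Each value is continuous MBP fiber length per Olig2+ nucleus divided by thresholded MBP area × intensity per Olig2+ nucleus.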

[2] = test system: E18 rat cortical neuron-glia co-culture; experiment: myelination (MBP fiber length per Olig2+ nucleus), % of 1 µM DAPT response (DMSO = 0) (% of DAPT); higher = more myelination, active = 50 or more; conditions: treatment time: 8 days (DIV5-DIV13)
How it was run: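 Library compounds at 1 or 5 µM in myelination medium were applied from DIV5 to DIV13 to papain-dissociated E18 rat cortical co-cultures seeded at 20,000 cells/well on poly-d-lysine/laminin 96-well plates. Fixed cells (4 % paraformaldehyde) were immunostained for MBP and Olig2 with DAPI, and four 10X fields were analysed in each duplicate well. Continuous straight MBP fiber length per Olig2+ nucleus was set to 0 for 0.1 % DMSO and to 100 for a 1 µM positive control.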

Row | Structure (SMILES) | fiber score / MBP score ([1]; 1 µM) | fiber score / MBP score ([1]; 5 µM) | myelination ([2]; 1 µM) | myelination ([2]; 5 µM)
1 | CC(C)(C)NCC(O)COc1cccc2c1CC(O)C(O)C2 (stereo not drawn) [Nadolol] | 0.767 | 0.949 | -13.9 (inactive) | -7.81 (inactive)
2 | Clc1ccccc1C(c1ccccc1)(c1ccccc1)n1ccnc1 [Clotrimazole] | 0.906 | 1.15 | 7.64 (inactive) | -27.1 (inactive)
3 | CCN1CCCC1CNC(=O)c1cc(S(N)(=O)=O)ccc1OC (stereo not drawn) [Sulpiride] | 0.858 | 0.751 | -10.3 (inactive) | -10.8 (inactive)
4 | NS(=O)(=O)c1cc2c(cc1C(F)(F)F)NCNS2(=O)=O [Hydroflumethiazide] | 0.948 | 0.763 | -2.17 (inactive) | -13.7 (inactive)
5 | CC(C)(C)NC(=O)[C@@H]1CN(Cc2cccnc2)CCN1C[C@@H](O)C[C@@H](Cc1ccccc1)C(=O)N[C@H]1c2ccccc2C[C@H]1O [Indinavir] | 0.908 | 0.894 | -20.5 (inactive) | -24.1 (inactive)
6 | CN(C)c1nc(N(C)C)nc(N(C)C)n1 [Altretamine] | 0.923 | 0.901 | -3.29 (inactive) | -4.16 (inactive)
7 | Oc1ccc(/C=C/c2cc(O)cc(O)c2)cc1 [Resveratrol] | 0.549 | 0.685 | -12 (inactive) | -13.3 (inactive)
